According to PubChem BioAssay (NCATS):
Records with an inconclusive call do not appear. The source made the active and inactive calls. Calls follow the shape of the dose curve; as a rule, active = well fitted curve in the direction sought with a large enough effect; inconclusive = small, poorly fitted or top-dose-only effect, or another doubt; inactive = no such curve, though single readings can be large; an effect the other way counts as inactive or inconclusive.

Experiments:
[1] = target: Glutathione peroxidase 1 (Homo sapiens) (UniProt P07203); assay: Primary qHTS Assay for Inhibitors of Recombinant Selenoprotein Glutathione Peroxidase 1 (GPX1) (AID 1845191); also: nearly all actives have a fitted effect of over 65% in size; as to activity, negative = inhibition: % is scaled to controls: 0 for no effect and ±100 for the full control effect
In short: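 GR-coupled readout: NADPH consumption tracked by fluorescence, ex 340/em 450 nm, at t=0 and after 15 min at RT. Final mix 10 nM GPX1, 1 mM GSH, 0.5 mM CHP, 0.5 mM NADPH, 100 nM GR, 0.01% BSA, following 30 min enzyme–compound preincubation.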

[2] = target: Phospholipid hydroperoxide glutathione peroxidase GPX4 (Homo sapiens) (UniProt P36969); assay: Primary qHTS Assay for Inhibitors of Recombinant Selenoprotein Glutathione Peroxidase 4 (GPX4) (AID 1845192); also: series mostly up to about 50 µM; % is scaled to controls: 0 for no effect and ±100 for the full control effect; nearly all actives have a fitted effect of over 65% in size
In short: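 Steps: GPX4 plus compound, 30 min RT; add GR/GSH/NADPH master mix; start with cumene hydroperoxide; read 340/450 nm fluorescence at 0 and 15 min. Finals were 200 nM GPX4, 1 mM GSH, 0.5 mM CHP, 0.5 mM NADPH, 100 nM GR.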

[3] = Primary fluorescence-based thiol-reactive (MSTI) qHTS assay for identification of artifact compounds. (AID 1845221); also: nearly all actives have a fitted effect of over 65% in size; also: potency is read from the fitted curve at half-maximal effect;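 as to activity change, negative = thiol reactive: series mostly up to about 54 µM; thiol-reactive compounds lower the probe fluorescence signal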
In short: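 Thiol-reactive compounds detected by quenching of 4 uM MSTI fluorescence (525/598 nm) after 1 h room-temperature dark incubation in PBS pH 7.4, 2% DMSO. qHTS titration; percent inhibition Hill-fitted against Acetyl-MSTI/MSTI controls.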

[4] = test system: Nanoluciferase (engineered Oplophorus gracilirostris luciferase); assay: Primary Nanoluciferase (NLuc) qHTS assay for identification of artifact compounds. (AID 1845222); also: potency is read from the fitted curve at half-maximal effect;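 as to activity, negative = inhibition: series mostly up to about 54 µM; 0% = DMSO and -100% = no enzyme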
In short: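 Diluted conditioned medium from NLuc-expressing S16 cells treated with compounds for 15 min at room temperature, then Nano-Glo substrate added; luminescence read after 5 min. Percent inhibition versus no-enzyme and DMSO controls fitted to 4-parameter Hill equation.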

[5] = Primary redox qHTS assay for identification of artifact compounds. (AID 1845223);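 also: 0% = DMSO and 100% = reference compound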
In short: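 Redox-cycling detection via DTT (250 uM final) oxidation coupled to Amplex Red (25 uM)/HRP (250 mU/mL) in HBSS. 15 min preincubation plus 30 min after DTT, room temperature. Ex/Em 525/598 nm; 4-parameter Hill fit against DMSO and 10 uM DA3003.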

[6] = target: Luciferin 4-monooxygenase (Photinus pyralis) (UniProt P08659); assay: Primary firefly luciferase (FLuc) qHTS assay for identification of artifact compounds. (AID 1845220);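 also: series mostly up to about 54 µM; plate controls were DMSO vehicle for no effect and no enzyme for full effect; nearly all actives have a fitted effect of over 60% in size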
In short: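 D-luciferin and ATP (10 uM each, final) in Tris acetate buffer pH 7.6 were incubated with compounds for 15 min at room temperature. The reaction was started with 10 nM Photinus pyralis luciferase and luminescence read after 5 min. Percent inhibition was fitted to a 4-parameter Hill equation.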

Phospholipid hydroperoxide glutathione peroxidase GPX4 (Homo sapiens), sequence (P36969 whole entry, looked up): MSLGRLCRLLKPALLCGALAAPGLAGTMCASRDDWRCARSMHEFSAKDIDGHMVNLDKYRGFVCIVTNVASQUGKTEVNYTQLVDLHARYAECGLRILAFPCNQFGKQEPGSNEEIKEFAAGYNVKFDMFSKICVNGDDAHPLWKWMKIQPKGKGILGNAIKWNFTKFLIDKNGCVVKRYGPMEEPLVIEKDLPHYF
Glutathione peroxidase 1 (Homo sapiens), sequence (P07203 whole entry, looked up): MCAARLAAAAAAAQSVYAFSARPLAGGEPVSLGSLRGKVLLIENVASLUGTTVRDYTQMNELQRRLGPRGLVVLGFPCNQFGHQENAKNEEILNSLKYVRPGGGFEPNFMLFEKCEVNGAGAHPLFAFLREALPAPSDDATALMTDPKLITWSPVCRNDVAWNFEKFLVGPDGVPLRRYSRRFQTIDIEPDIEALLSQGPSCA

CC(C)C1(O)C=C2C(=O)CC3C(C)(C(=O)O)CCCC3(C)C2CC1 (centres undefined)
inactive: Potency [1] | Potency [2] | Potency [3] | Potency [4] | Potency [5]

CCOc1ccc(-c2cc(NC(=O)c3c(F)cccc3F)c(C(=O)O)s2)cc1
active: Potency [4] 12 µM
inactive: Potency [1] | Potency [2] | Potency [3] | Potency [5]

CC/C=C\C(O)C(O)C1=C(C)C(=O)C2(O1)C(=O)NC(OC)(C(=O)c1ccccc1)C2O (centres undefined)
active: Potency [3] 4.62 µM
inactive: Potency [1] | Potency [6] | Potency [4]

C=C1CC[C@H]2[C@@](C)(CCC(OC3OC(CO)C(O)C(O)C3O)[C@@]2(C)CO)C1C(=O)CC1=CCOC1=O (some centres undefined)
inactive: Potency [1] | Potency [2] | Potency [4] | Potency [5]
active: Potency [3] 3.27 µM

Cn1c2ccc(NC(=O)c3ccccc3)cc2c(=O)n2nc(C(=O)O)cc12
inactive: Potency [1] | Potency [2] | Potency [4] | Potency [5]

C[C@@H]1O[C@@H](OC(=O)Cc2ccccc2)[C@H](O)[C@H](O)[C@H]1O
inactive: Potency [1] | Potency [2] | Potency [4] | Potency [5]

COc1cc(O)c(C(=O)O)c(CCc2ccccc2)c1
inactive: Potency [1] | Potency [2] | Potency [3] | Potency [5]

C=C(C(=O)O)[C@H]1C[C@]2(C)C(=O)CC[C@]23O[C@H]1C[C@@H]3C
inactive: Potency [1] | Potency [2] | Potency [4] | Potency [5]

O=C(O)C1(c2ccc(-c3ccc(Cl)c(Cl)c3)c(F)c2)CC1
active: Potency [4] 16.9 µM
inactive: Potency [1] | Potency [2] | Potency [3] | Potency [5]

C/C=C/C=C/C1=C2C(=O)C3(C)C4C(C(=O)CC(O)/C=C/C)=C(O1)C1(C)C2C2(C)OC1(O)C4(C)OC23O (centres undefined)
active: Potency [3] 5.82 µM
inactive: Potency [1] | Potency [6] | Potency [4]

COc1ccc(-c2ccn(CC[C@](C)(C(=O)NO)S(C)(=O)=O)c(=O)c2)c(F)c1
inactive: Potency [1] | Potency [2] | Potency [4] | Potency [5]

CC1(C)O[C@H]2CC(=O)OC[C@@]23C1=C(O)C(=O)[C@]1(C)C3CC[C@@]2(C)[C@H](c3ccoc3)OC(=O)[C@H]3O[C@]321 (some centres undefined)
inactive: Potency [1] | Potency [2] | Potency [3] | Potency [4] | Potency [5]

CC(CC12CCCN1C(=O)C1CCCN1C2=O)OC(N)=O (centres undefined)
inactive: Potency [1] | Potency [2] | Potency [3] | Potency [4] | Potency [5]

N=C(N)c1ccc2nc(-c3cc(CC(=O)NC(CC(=O)O)C(=O)O)cc(-c4cc(S(N)(=O)=O)ccc4O)c3O)[nH]c2c1 (centres undefined)
inactive: Potency [1] | Potency [2] | Potency [4] | Potency [5]
active: Potency [3] 2.12 µM

Oc1ccccc1-c1cc(-c2ccccc2F)[nH]n1
inactive: Potency [1] | Potency [2] | Potency [3] | Potency [4] | Potency [5]

N#Cc1cccc(-c2nc(-c3cccnc3)no2)c1
inactive: Potency [1] | Potency [2] | Potency [3] | Potency [4] | Potency [5]

CCCN1CCC[C@@H](c2cccc(S(C)(=O)=O)c2)C1
inactive: Potency [1] | Potency [2] | Potency [3] | Potency [4] | Potency [5]

COc1ccc(CCC(=O)c2c(O)cc(O[C@@H]3O[C@H](CO)[C@@H](O)[C@H](O)[C@H]3O[C@@H]3O[C@@H](C)[C@H](O)[C@@H](O)[C@H]3O)cc2O)cc1O
inactive: Potency [1] | Potency [6] | Potency [3] | Potency [4]

O=C(Nc1ccccc1)Nc1ccc(-c2ccc(C(=O)C3CCCC3C(=O)O)cc2)cc1 (centres undefined)
inactive: Potency [1] | Potency [2] | Potency [3] | Potency [4] | Potency [5]

CC1CC(O)/C=C/C(O)/C=C\C(=O)O1 (centres undefined)
inactive: Potency [1] | Potency [2] | Potency [3] | Potency [4] | Potency [5]

COC(=O)c1cc(OC)cc(OC)c1C(=O)c1c(OC)cc2c(c1O)C1CCC(O)C(C)(O2)O1 (centres undefined)
inactive: Potency [1] | Potency [2] | Potency [4]

O=[N+]([O-])c1cc(Cl)ccc1S(=O)(=O)N1CCN(Cc2ccccc2)CC1
inactive: Potency [1] | Potency [2] | Potency [4] | Potency [5]

COc1ccc(C2C(C(=O)O)C(C(=O)O)C2c2ccc(OC)cc2O[C@@H]2O[C@H](CO)[C@@H](O)[C@H](O)[C@H]2O)c(O[C@@H]2O[C@H](CO)[C@@H](O)[C@H](O)[C@H]2O)c1 (some centres undefined)
inactive: Potency [1] | Potency [2] | Potency [4] | Potency [5]
active: Potency [3] 2.81 µM

C=CC(C)(O)CC/C=C(\C)C(=O)O[C@@H]1[C@@H](O)[C@H](OC(C)(C=C)CC/C=C(\C)C(=O)O[C@@H]2O[C@H](CO)[C@@H](O)[C@H](O)[C@H]2O)O[C@H](CO)[C@H]1OC(=O)/C(C)=C/CCC(C)(O)C=C (some centres undefined)
inactive: Potency [1] | activity change, negative = inhibition [6] 0.429% [at 11.6 µM] | activity change, negative = thiol reactive [3] 71.6% [at 11.5 µM] | activity, negative = inhibition [4] 0.542% [at 11.6 µM] | redox activity (% of DA3003) [5] -5.92% [at 11.5 µM]

CC1(C)CC[C@]2(C(=O)O)CC[C@]3(C)C(=CCC4[C@@]5(C)C[C@@H](O)[C@H](O)[C@@](C)(CO)C5CC[C@]43C)C2C1 (some centres undefined)
inactive: Potency [1] | Potency [6] | Potency [3] | Potency [4] | Potency [5]
